# Measurements published in ChEMBL document CHEMBL1157539, “Thousands of chemical starting points for antimalarial lead identification” (Nature, 2010).
# Test system: Plasmodium falciparum
# Assay: GSK_TCMDC: Inhibition of Plasmodium falciparum Dd2 in whole red blood cells, using parasite LDH activity as an index of growth. Test compounds present at 2uM
# Type: functional
row,SMILES,Inhibition [%]
1,CS(=O)(=O)CCN(CCS(C)(=O)=O)Cc1ccc(-c2ccc3ncnc(Nc4ccc(OCc5cccc(F)c5)c(Cl)c4)c3c2)o1.Cc1ccc(S(=O)(=O)O)cc1,27
2,O=C(NCc1ccc(Cl)c(Cl)c1)c1ccc(C2CCN(Cc3ccc4[nH]cnc4c3)CC2)cc1,31
3,COc1ccc(C(=O)NCC(C)(C)c2nc(-c3ccc(Cl)c(O)c3)c(-c3ccncc3)[nH]2)cc1OCCN(C(C)C)C(C)C.Cl,96
4,COc1ccc2nc3cc(Cl)ccc3c(NCCCCN3CCNCC3)c2c1.Cl,75
5,c1cc(Nc2nccc(-c3cnn4ncccc34)n2)cc(-c2cnco2)c1,83
6,Cc1[nH]c(C)c(-c2ccc(Oc3cccc(Cl)c3)cc2)c(=O)c1Cl,97
7,CN1CCCN(c2ccnc3cc4c(cc23)N(C(=O)c2ccccc2Cl)CC4)CC1.Cl,30
8,COc1ccc(C(=O)NC2CCN(c3ccnc4cc(Cl)ccc34)C2)cc1.O=C(O)C(F)(F)F (stereo unspecified),100
9,CCN(CCCN1CCCCC1)c1cc(C)nc(Nc2ccc(OC)cc2)n1.O=C(O)C(F)(F)F,24
10,NCCCN(Cc1ccc(Cl)c(Cl)c1)C(=O)Nc1ccc(Cl)c(Cl)c1,41
11,CCCCSc1nc2c(c(=O)n1Cc1ccco1)C1(CCCCC1)Cc1ccccc1-2,78
12,CN(C)CCOc1ccc(/C(=C(/CCCn2ccnc2)c2ccccc2)c2ccc(O)cc2)cc1,99
13,CCCN1CCC=C(c2cccc(Nc3nccc(Nc4cc(OC)ccc4C)n3)c2)C1.Cl,35
14,O=C(CSc1cccc[n+]1[O-])c1ccc(Cc2ncc(C(F)(F)F)cc2Cl)s1,0
15,CCN(CC)CCN(Cc1ccc(-c2ccc(C(F)(F)F)cc2)cc1)C(=O)Cn1c(CCc2cccc(F)c2F)cc(=O)c(C)c1C.O=C(O)C(O)C(O)C(=O)O,87
16,Br.N=C(N)Nc1nc(-c2cccc(NC(=O)C(F)(F)F)c2)cs1,24
17,CS(=O)(=O)c1ccc2c(c1)CCN(CCC1CCC(NC(=O)C(=Cc3ccc(Cl)cc3Cl)c3ccc(-c4ccccc4)cc3)CC1)CC2 (stereo unspecified),16
18,COc1ccc(N2CCN(c3nc(Nc4ccc(NC(C)=O)cc4)nc(N4CCCC4)n3)CC2)cc1,38

row,SMILES,Inhibition [%]
1,O=C(Nc1ccc(Oc2ccc(OC(F)(F)F)cc2)cc1)c1ccco1,71
2,O=C(Nc1ccc(Cl)cc1)Nc1cccc(-c2ccc(-c3nc4ccccc4[nH]3)cc2)c1,6
3,CCCCCC(C)C(C)c1cc(O)c2c(c1)OC(C)(C)C=C2c1cc[n+]([O-])cc1 (stereo unspecified),2
4,COc1cc(-n2c(CN3CCCC3)nc3cc(-c4ccc(Cl)cc4)sc3c2=O)ccc1OCCN1CCCC1.O=C(O)C(F)(F)F,90
5,O=C(/C=C/c1ccc(C(F)(F)F)cc1)NCCCCCN1CCCN(C(=O)Nc2ccc(F)c(Cl)c2)CC1,33
6,CCOC(=O)c1ccc(OCCCCCCOc2ccc(Br)cc2)cc1,0
7,O=S(=O)(c1cccc(C(F)(F)F)c1)N1CCC(CO)(Cc2cccc(C(F)(F)F)c2)CC1,79
8,O=C(Nc1cccc2ccccc12)N1CCC(NS(=O)(=O)c2cccc(C(F)(F)F)c2)CC1,1
9,O=C(NCCCN1CCCCC1)c1ccc(Nc2nccc(Nc3ccc(Oc4ccccc4)cc3)n2)cc1,61
10,CC(=O)Nc1ccc2[nH]cc(C3CCN(CCC4CCN(C(=O)/C=C/c5ccc(Cl)c(Cl)c5)CC4)CC3)c2n1,80
11,COc1ccc(CNC2CCN(C)CC2)cc1-c1ccc(S(=O)(=O)NCCc2ccccn2)c(F)c1.O=C(O)C(F)(F)F,55
12,Cl.N=C(N)NN=Cc1ccc2c(c1)Cc1ccccc1-2,81
13,CC(C)(C)c1ccc(CN2CCC(CNC(=O)c3cc(-c4ccccc4F)cs3)C2)cc1.O=C(O)C(F)(F)F (stereo unspecified),98
14,CC(Cc1ccc(NC(=O)c2ccc(NCCc3ccccc3)cc2)cc1)NCCc1cccc(Cl)c1.Cl (stereo unspecified),1
15,O=C(Nc1ccc(S(=O)(=O)N2CCCC2)cc1)c1cc(-c2cccnc2)nc2ccc(Cl)cc12,95
16,COc1ccc(CN2CCCN(Cc3cccc(C(=O)Nc4ccc(C(C)(C)C)cc4)c3)CC2)cc1.O=C(O)C(F)(F)F,3
17,C=C(C)CSc1nc2c(c(=O)n1CCc1ccccc1)C1(CCCC1)Cc1ccccc1-2,80
18,COc1ccc(-c2cnc3ccc(N4CCCC4)nn23)cc1OC.O=CO,98
